In ChEMBL document CHEMBL3433997, “St. Jude Leishmania screening dataset” (2016):

target: Solute carrier family 2, facilitated glucose transporter member 1 (Homo sapiens) (UniProt P11166); assay: ST_JUDE_LEISH: Cytotoxicity at 2uM final concentration against transgenic Leishmania Mexicana promastigotes LmGLUT1 that are glucose transport deficient and complemented with the human glucose transporter GLUT1. Activity is measured by DNA content using SYBR green in vitro; assay type: functional
Sequence (P11166 whole entry): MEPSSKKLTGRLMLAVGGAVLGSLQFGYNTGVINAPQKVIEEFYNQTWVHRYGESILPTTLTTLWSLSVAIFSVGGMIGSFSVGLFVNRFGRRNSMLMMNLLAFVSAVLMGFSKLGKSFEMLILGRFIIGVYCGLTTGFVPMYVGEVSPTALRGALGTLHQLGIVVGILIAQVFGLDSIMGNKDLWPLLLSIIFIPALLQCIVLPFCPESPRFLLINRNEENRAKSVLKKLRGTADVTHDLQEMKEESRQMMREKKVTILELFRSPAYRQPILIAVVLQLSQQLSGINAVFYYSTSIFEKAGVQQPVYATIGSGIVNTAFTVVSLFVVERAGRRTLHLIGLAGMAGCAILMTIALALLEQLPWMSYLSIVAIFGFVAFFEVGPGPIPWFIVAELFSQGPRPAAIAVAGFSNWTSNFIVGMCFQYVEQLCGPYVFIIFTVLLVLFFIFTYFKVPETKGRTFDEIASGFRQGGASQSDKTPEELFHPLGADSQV

| SMILES | inhibition |
| --- | --- |
| c1cc(-c2ccc(CNCCCN3CCOCC3)cc2)cc(-c2nc3ccccc3[nH]2)c1 | 1.09% |
| COc1ccc2nc3cc(Cl)ccc3c(NCCN3CCN(C)CC3)c2c1 | 4.56% |
| COc1cc2nc(Cl)nc(Nc3ccncc3)c2cc1OC | 0.52% |
| COc1cccc2cc(C(=O)N[C@@H](CC(C)C)C(=O)N[C@H](/C=N/N3C(=O)CN(Cc4ccccc4)C3=O)CCc3ccccc3)oc12 | 7.07% |
| COc1ccc2nccc(N(C)CC3(O)CCC(NCc4cc5c(cn4)OCCO5)CC3)c2n1 (stereo not given) | 1.51% |
| CN(C)CCNC(=O)c1ccc2c(c1)ncn2-c1cc(OCc2ccccc2C(F)(F)F)c(C(N)=O)s1.CN(C)CCNC(=O)c1ccc2ncn(-c3cc(OCc4ccccc4C(F)(F)F)c(C(N)=O)s3)c2c1 | 2.32% |
| CC(C)Sc1nc2c(c(=O)n1Cc1ccco1)C1(CCCC1)Cc1ccccc1-2 | 6.99% |
| Cc1[nH]c(C)c(-c2ccc(OCc3ccc(F)cc3)cc2)c(=O)c1Cl | -0.65% |
| CCOC(=O)c1ccc(NC(=O)Nc2cccc(-c3ccc(-c4nc5ccccc5[nH]4)cc3)c2)cc1 | 5.47% |
| CCCc1cnc2nc(N)nc(N)c2c1C | -2.96% |
| COc1ccc(S(=O)(=O)NCCC2CCN(CCCCCNC(=O)C=Cc3ccc(Cl)c(Cl)c3)CC2)cc1 | 2.06% |
| O=C(NCCCN1CCCC1=O)NCc1ccccc1 | 0.3% |
| FC(F)(F)c1ccc2[nH]ccc(=NN=Cc3cccc(Cl)c3)c2c1 | 1.05% |
| CCc1nnc2sc(-c3cccc(NC(=O)c4ccc(OC)c(Cl)c4)c3)nn12 | 1.05% |
| Cc1cccc2nc(-c3ccc(-c4cccc(NC(=O)NCc5ccccc5)c4)cc3)[nH]c12 | 0.35% |
| CN(C)c1ccc(C=CC(=O)NC(=O)c2ccccc2O)cc1 | 3.19% |
| COc1cc(NC(=O)c2cccs2)c(C(=O)NCc2ccc(C)cc2)cc1OC | 5.62% |
| CC(C)C[C@H](NC(=O)c1cc(-c2ccc(C(C)(C)C)cc2)no1)C(=O)O.CC(C)C[C@H](NC(=O)c1conc1-c1ccc(C(C)(C)C)cc1)C(=O)O | 1.21% |
| O=C(Nc1cccc(CN2CCCN(CCc3ccccc3)CC2)c1)c1ccc(Cl)c(Cl)c1 | 8.79% |
| COc1cc(NC(=O)c2sc(-c3ccc(Cl)cc3)cc2Cl)ccc1OCCN1CCCC1 | 9.58% |

| SMILES | inhibition |
| --- | --- |
| Cc1ccc(-c2ccn(Cc3cccc(OCc4ccccc4)c3)n2)cn1.Cc1ccc(-c2ccnn2Cc2cccc(OCc3ccccc3)c2)cn1 | 2.15% |
| COc1ccc(-c2nc(NC(=O)CSc3ccc([N+](=O)[O-])cc3)sc2C)cc1 | 0.33% |
| Cc1cc(-c2cccc(CNC3CCN(C)CC3)c2)ccc1S(=O)(=O)NC1CCC1 | 2.28% |
| CC(=O)Nc1ccc(OCCCCN(Cc2ccccc2C(F)(F)F)c2ccc(C#N)c(C(F)(F)F)c2)c(Cl)c1 | 4.39% |
| Cc1cc(=NN=Cc2cccc(Cl)c2)c2ccccc2[nH]1 | 5.11% |
| CCN(CC)CCN(Cc1ccc(-c2ccc(C(F)(F)F)cc2)cc1)C(=O)Cn1cc(CCCCc2cccc(F)c2F)c(=O)c2ccccc21 | 7.95% |
| CN(Cc1ccc(-c2ccc(C(F)(F)F)cc2)cc1)C(=O)Cn1c(CCc2cccc(F)c2F)nc(=O)c2ccc(N3CCN(CCN4CCCCC4)CC3)nc21 | 7.76% |
| COc1cccc(CN2CCCN(Cc3cccc(NC(=O)c4ccc(Cl)c(Cl)c4)c3)CC2)c1 | 4.43% |
| O=C(Nc1c(F)cccc1F)c1cccc(-c2nn3ccccc3c2-c2ccnc(Nc3cccc(-c4cnco4)c3)n2)c1 | 12.2% |
| COc1ccccc1C1CN(CCNC(=O)c2nc(C)c[nH]2)Cc2ccccc2O1 (stereo not given) | 0.43% |
| CCc1nc(N)nc(N)c1-c1ccc(Cl)cc1 | 2.26% |
| CCCNCc1ccc(-c2ccc(CN(CCOC)C(=O)Cc3cccnc3)cc2)nc1 | 0.25% |
| Cc1ccc(C)c(NC(=O)Nc2ccc(C)c(-c3ccc(C(=O)Nc4ccncc4)cc3)c2)c1 | 6.08% |
| Cc1cc(NS(=O)(=O)c2cccc(C(C)N3CCC(N4CCCC4)CC3)c2)ccc1C(C)C (stereo not given) | 6.44% |
| O=C(c1cc2ccccc2o1)N1CCc2cc3nccc(N4CCN5CCC[C@H]5C4)c3cc21 | 3.95% |
| CCNc1cc(C(=O)N[C@@H](Cc2ccoc2)[C@H](O)CNC(C)CCCC(C)C)cc(N2CCCCS2(=O)=O)c1 (stereo not given in full) | 1.42% |
| Cc1ccccc1-c1cc(=O)c2cc(NC(=O)c3cccs3)ccc2o1 | 3.19% |
| C=CCOc1ccc(-c2c(C)[nH]c(C)c(Br)c2=O)cc1 | 2.12% |
| COc1ccc(Nc2ncc3c(-c4ccc(NC(=O)c5cccc(C(F)(F)F)c5)cc4)c[nH]c3n2)cc1OC | 0.57% |
| Cn1nc(-c2cccc(CN[C@@H]3CCc4ccc(O)cc43)c2)c2cnc(NC3CCCC3)nc21 | 4.2% |
